Assay results taken from the supplement of paper PMC8728848.
The full list was thinned out, with the strongest signals kept by preference.

B1: Surfactant Protein D (rat); Neck + Carbohydrate Recognition Domain (NCRD) (Rattus norvegicus) (protein)
chain: MLLFLLSALVLLTQPLGYLEAEMKTYSHRTMPSACTLVMCSSVESGLPGRDGRDGREGPRGEKGDPGLPGAAGQAGMPGQAGPVGPKGDNGSVGEPGPKGDTGPSGPPGPPGVPGPAGREGALGKQGNIGPQGKPGPKGEAGPKGEVGAPGMQGSAGARGAGPKGERGVPGERGVPGNTGAAGSAGAMGPQGSPGARGPPGLKGDKGIPGDKGAKGESGLPDVASLRQQVEALQGQVQHLQAAFSQYKKVELFPNGQSVGEKIFKTAGFVKPFTEAQLLCTQAGGQLASPRSAAENAALQQLVVAKNEAAFLSMTDSKTEGKFTYPTGESLVYSNWAPGEPNDDGGSEDCVEIFTNGKWNDRACGEKRLVVCEF
B2: Tulipa lectin C-1 (Tulipa hybrid) (protein)
chain: MGMALVVALAVALASTVAGQQNVLLSGNTLANEESLSYGSVKFIMQNDCNLVLYGGGFQSNTASNGKKCTLTLNNNGHLIINDGLTGRVVWRNSNAQNPVGRYAAVLRPAPGTADVAIYGPAIWSTNDEFSYQESGVVPHKLGRETPNLPRMQNLLFSGQTLYGTDGMLSSNDGSTTFELSKCQLSLSLGNEVKWKVAPTVENGKENYCHVRLDHRGHLSLLNDDNVVLFRSIPTNGVEPPIGDYVLIVEKGAGYIYGPPIWNTYDNRRYKVASA

Columns and labels:
Assay in all cases: glycan array binding signal (z-score within array); higher = stronger binding
Details in all cases: glycan notation: IUPAC condensed, linker removed
[1] = target: Fuc(a1-2)Gal(b1-4)GlcNAc(b1-3)Gal(b1-4)GlcNAc
Procedure, shortened: (§1)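 Negative Z-scores can be read as non-binding. The Z-score is calculated within each array and then averaged across arrays of one protein sequence at different concentrations or buffers and across linkers. Arrays, 3228 in all, were curated from the Consortium for Functional Glycomics database and kept only where the protein sequence was available.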

[2] = target: Fuc(a1-3)[Gal(b1-4)]GlcNAc6S
Procedure, shortened: as §1

Gal(a1-4)Gal(b1-4)Glc = target: Gal(a1-4)Gal(b1-4)Glc
Procedure, shortened: as §1

Gal(a1-4)GlcNAc = target: Gal(a1-4)GlcNAc
Procedure, shortened: as §1

[3] = target: Gal(b1-3)GlcNAc(b1-3)Gal(b1-4)Glc
Procedure, shortened: as §1

[4] = target: Gal(b1-4)GalNAc(b1-3)[Fuc(a1-2)]Gal(b1-4)GlcNAc
Procedure, shortened: as §1

[5] = target: GlcNAc(b1-4)GlcNAc(b1-4)GlcNAc(b1-4)GlcNAc(b1-4)GlcNAc(b1-4)GlcNAc
Procedure, shortened: as §1

[6] = target: Man(a1-2)Man(a1-2)Man(a1-6)[Man(a1-3)]Man
Procedure, shortened: as §1

[7] = target: Man(a1-2)Man(a1-3)[Man(a1-2)Man(a1-6)]Man
Procedure, shortened: as §1

[8] = target: Man(a1-2)Man(a1-3)[Man(a1-2)Man(a1-6)]Man(a1-6)[Man(a1-2)Man(a1-2)Man(a1-3)]Man
Procedure, shortened: as §1

[9] = target: Man(a1-2)Man(a1-6)[Man(a1-3)]Man(a1-6)[Man(a1-2)Man(a1-2)Man(a1-3)]Man
Procedure, shortened: as §1

[10] = target: Man(a1-2)Man(a1-6)[Man(a1-3)]Man(a1-6)[Man(a1-2)Man(a1-2)Man(a1-3)]Man(b1-4)GlcNAc(b1-4)GlcNAc
Procedure, shortened: as §1

Man(a1-6)Man = target: Man(a1-6)Man
Procedure, shortened: as §1

[11] = target: Neu5Ac(a2-3)Gal(b1-3)GalNAc(b1-3)Gal(a1-4)Gal(b1-4)Glc
Procedure, shortened: as §1

[12] = target: Neu5Ac(a2-3)Gal(b1-3)GalNAc(b1-3)Gal(b1-4)GlcNAc
Procedure, shortened: as §1

[13] = target: Neu5Ac(a2-3)Gal(b1-4)GlcNAc(b1-2)Man(a1-3)[Neu5Ac(a2-6)Gal(b1-4)GlcNAc(b1-2)Man(a1-6)]Man(b1-4)GlcNAc(b1-4)GlcNAc
Procedure, shortened: as §1

[14] = target: Neu5Ac(a2-3)Gal(b1-4)[Fuc(a1-3)]GlcNAc
Procedure, shortened: as §1

[15] = target: Neu5Ac(a2-6)Gal(b1-4)GlcNAc(b1-2)Man(a1-3)[Neu5Ac(a2-6)Gal(b1-4)GlcNAc(b1-2)Man(a1-6)]Man(b1-4)GlcNAc(b1-4)GlcNAc
Procedure, shortened: as §1

[16] = target: Neu5Ac(a2-6)Gal(b1-4)GlcNAc(b1-3)Gal(b1-4)GlcNAc
Procedure, shortened: as §1

[17] = target: Neu5Ac(a2-8)Neu5Ac(a2-8)Neu5Ac(a2-3)Gal(b1-4)Glc
Procedure, shortened: as §1

[18] = target: Gal(b1-3)GalNAc(b1-3)Gal(b1-4)Glc
Procedure, shortened: as §1

[19] = target: Gal(b1-4)GlcNAc(b1-2)Man(a1-3)[Gal(b1-4)GlcNAc(b1-2)Man(a1-6)]Man(b1-4)GlcNAc(b1-4)GlcNAc
Procedure, shortened: as §1

[20] = target: GlcNAc(b1-2)Man(a1-3)[GlcNAc(b1-2)Man(a1-6)]Man(b1-4)GlcNAc(b1-4)GlcNAc
Procedure, shortened: as §1

[21] = target: GlcNAc(b1-3)Gal(b1-4)GlcNAc
Procedure, shortened: as §1

[22] = target: Man(a1-2)Man(a1-3)[Man(a1-3)[Man(a1-6)]Man(a1-6)]Man(b1-4)GlcNAc(b1-4)GlcNAc
Procedure, shortened: as §1

[23] = target: Man(a1-3)[Man(a1-6)]Man(b1-4)GlcNAc(b1-4)GlcNAc
Procedure, shortened: as §1

[24] = target: Neu5Ac(a2-6)Gal(b1-4)GlcNAc(b1-3)Gal(b1-4)[Fuc(a1-3)]GlcNAc(b1-3)Gal(b1-4)[Fuc(a1-3)]GlcNAc
Procedure, shortened: as §1

[25] = target: Neu5Ac(a2-6)GalNAc(b1-4)GlcNAc
Procedure, shortened: as §1

Binder	glycan array binding signal (z-score) [1]	glycan array binding signal (z-score) [2]	glycan array binding signal (z-score) (Gal(a1-4)Gal(b1-4)Glc)	glycan array binding signal (z-score) (Gal(a1-4)GlcNAc)	glycan array binding signal (z-score) [3]	glycan array binding signal (z-score) [4]	glycan array binding signal (z-score) [5]	glycan array binding signal (z-score) [6]	glycan array binding signal (z-score) [7]	glycan array binding signal (z-score) [8]	glycan array binding signal (z-score) [9]	glycan array binding signal (z-score) [10]	glycan array binding signal (z-score) (Man(a1-6)Man)	glycan array binding signal (z-score) [11]	glycan array binding signal (z-score) [12]	glycan array binding signal (z-score) [13]	glycan array binding signal (z-score) [14]	glycan array binding signal (z-score) [15]	glycan array binding signal (z-score) [16]	glycan array binding signal (z-score) [17]	glycan array binding signal (z-score) [18]	glycan array binding signal (z-score) [19]	glycan array binding signal (z-score) [20]	glycan array binding signal (z-score) [21]	glycan array binding signal (z-score) [22]	glycan array binding signal (z-score) [23]	glycan array binding signal (z-score) [24]	glycan array binding signal (z-score) [25]
B1	-0.183	0.145	-0.276	-0.242	-0.194	-0.02	-0.108	4.11	3	13.2	4.18	8.4	-0.223	-0.176	-0.198	-0.117	0.004	0.111	-0.105	-0.048	–	–	–	–	–	–	–	–
B2	-0.2	–	–	–	–	–	–	–	–	–	–	–	–	–	–	–	–	5.26	–	–	-0.226	5.37	4.39	-0.23	-0.179	4.98	-0.093	-0.003
